# High-throughput results from PubChem.
# In the library only some 19% were active in any assay of this set; here they are far more common.
# HepG2 viability: counter-screen for TGF-b inhibitors: cytotoxicity in HepG2 cells | AID 588856 | hit rate 0.76% among 410,000 | HepG2 CAGA-GFP viability, ATP luminescence, 18 h | Potency, µM (highest dose often 46.1 µM), usual class: cytotoxic
#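 CellTiter-Glo luminescence gave cytotoxicity after 18 hours at 37 degrees C. The cells were HepG2 CAGA-GFP in 1% FBS DMEM, stimulated with 500 pg/mL TGF-beta after compound addition. %Activity was normalised to no-cell wells (complete cell-killing) and DMSO (no toxicity), and curves were fitted and classified.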
# TDP1 inh: inhibitors of human tyrosyl-DNA phosphodiesterase TDP1 | recombinant TDP1, AlphaScreen DNA substrate cleavage | Q9NUW8 | hit rate 0.28% among 350,000 | AID 485290 | Potency, µM (series often up to 130 µM), hits mostly inhibitors; also: nearly all actives have a fitted effect of over 40% in size
# Target sequence (Q9NUW8 whole entry, looked up): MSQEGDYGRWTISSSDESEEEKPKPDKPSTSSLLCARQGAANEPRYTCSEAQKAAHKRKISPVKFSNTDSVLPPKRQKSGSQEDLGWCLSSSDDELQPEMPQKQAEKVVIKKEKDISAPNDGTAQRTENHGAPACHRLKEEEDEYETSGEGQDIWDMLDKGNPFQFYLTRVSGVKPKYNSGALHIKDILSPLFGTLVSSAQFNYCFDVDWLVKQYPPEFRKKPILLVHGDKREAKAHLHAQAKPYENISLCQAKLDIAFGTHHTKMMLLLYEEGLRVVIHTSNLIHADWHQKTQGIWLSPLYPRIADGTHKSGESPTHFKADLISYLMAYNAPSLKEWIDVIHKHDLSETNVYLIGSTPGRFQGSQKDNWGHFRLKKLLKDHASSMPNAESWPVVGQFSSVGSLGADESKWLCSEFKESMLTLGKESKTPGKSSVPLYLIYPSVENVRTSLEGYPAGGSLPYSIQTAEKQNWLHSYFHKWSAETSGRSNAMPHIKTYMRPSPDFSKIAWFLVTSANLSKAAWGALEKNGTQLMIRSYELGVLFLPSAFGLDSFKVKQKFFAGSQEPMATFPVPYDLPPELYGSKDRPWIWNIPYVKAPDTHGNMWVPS
#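 Here, a 5' biotin and 3' phosphotyrosine-FITC DNA oligonucleotide reports Tdp1 activity: intact substrate bridges AlphaScreen beads, while cleavage leaves a 3' phosphate and drops signal. All incubations at room temperature.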
# TGFb inhibitor: inhibitors of TGF-b signaling; HepG2 CAGA-GFP TGF-b/SMAD3 reporter, GFP fluorescence, 18 h; TGF-beta stimulated, 500 pg/mL final; Potency, µM (series often up to 46.1 µM), actives largely listed as inhibitors; hit rate 1.2% among 410,000; AID 588855; also: nearly all actives have a fitted effect of over 65% in size
#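 Inhibition was scored as loss of TGF-beta-induced (500 pg/mL final, 18 hours, 37 degrees C) GFP in HEPG2 cells carrying a CAGA-GFP reporter, in DMEM with 1% FBS. Well GFP was summed per cell; Activity was normalised to unstimulated and stimulated DMSO wells, then concentration-response fitting.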
# DT40 TDP1 CPT: growth inhibition of DT40 Tdp1-/-;hTDP1 cells with camptothecin (screen for TDP1 inhibitors). chicken DT40 Tdp1-/-;hTDP1 cells + 20 nM CPT, ATP luminescence, 48 h. Potency, µM (titrated, usually from 46.2 µM), most hits filed as inhibitors. AID 686979. hit rate 12% among 420,000; also: nearly all actives have a fitted effect of over 55% in size
#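 Chicken DT40 Tdp1-/- cells stably complemented with human TDP1 were seeded at 400 cells/well in medium containing 20 nM camptothecin, exposed to pin-transferred compounds, and grown at 37 °C for at least 48 hr. Viability was read as ATP luminescence.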
# IL1B secr inh: inflammasome signaling inhibition, IL-1 beta readout | THP-1 LPS/ATP IL-1B secretion, AlphaLISA, 16 h; active compounds read low | activity change, % at 57.5 µM | hit rate 4.7% among 360,000 | AID 743279; in the data active = activity change below about -50%; inconclusive = mostly about -30% to -49%
#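 THP-1 cells pretreated 1 hr with compounds (up to 57.5 uM final), then stimulated with LPS (250 ng/mL final) plus ATP (1.25 mM final); secreted IL-1B measured by AlphaLISA after 16 hr, decreased signal indicating inhibition.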
# DT40 TDP1 no CPT: qHTS for Inhibitors of human tyrosyl-DNA phosphodiesterase 1 (TDP1): qHTS in cells in absence of CPT; Potency, µM (titrated, usually from 46.2 µM), actives largely listed as inhibitors; AID 686978, 2013; hit rate 15% among 420,000; DT40 Tdp1-/- hTDP1 cells, no CPT, ATP luminescence, 48 h; also: nearly all actives have a fitted effect of over 55% in size
#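 No-CPT arm: Tdp1-/-;hTDP1 DT40 cells (400/well) plus compounds, incubated ≥48 hr at 37 °C. Readout CellTiter-Glo luminescence.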
# Hits are given with their value; 0 = inactive; ? = inconclusive; - = not tested or not shown; [ ] = dose if it differs, or a comment. Unless noted, calls follow the shape of the dose curve; as a rule, active = well fitted curve in the direction sought with a large enough effect; inconclusive = small, poorly fitted or top-dose-only effect, or another doubt; inactive = no such curve, though single readings can be large; an effect the other way counts as inactive or inconclusive.
SMILES,HepG2 viability,TDP1 inh,TGFb inhibitor,DT40 TDP1 CPT,IL1B secr inh,DT40 TDP1 no CPT
O=C(NCc1ccccc1Cl)c1ccc(-n2cnc3cccnc32)cc1,0,0,0,-,-,-
OCCNc1ncnc2c1sc1nc(N3CCOCC3)c3c(c12)CCC3,0,0,0,?,-53,15µM
O=C(NCc1cccs1)c1ccccc1[N+](=O)[O-],0,0,0,0,0,0
CC[C@@H](C)[C@H](NC(=O)OC(C)(C)C)c1nnc(S(=O)(=O)Cc2cc(C)ccc2C)o1,0,0,?,1.3µM,0,2.3µM
CCC1(C2CCN(C(=O)c3ccc(C)cc3C)CC2)NC(=O)N(CCc2scnc2C)C1=O (centres undefined),-,-,-,0[9.04 µM],-,0
CCOC(=O)c1c(C)[nH]c(C(=O)OC(C)C(=O)NCc2ccccc2)c1C (centres undefined),0,-,0,?,0,0
COc1ccc([N+](=O)[O-])cc1C1NN=C(c2ccccc2O)S1 (centres undefined),0,0,0,3.66µM,0,3.26µM
O=C(O)c1cccc2cccc(-c3c4ccc(=O)c(O)c-4oc4c(O)c(O)ccc34)c12,0,-,0,10µM,0,7.3µM
COc1ccccc1/C=C/CN1CCC(n2nccc2NC(=O)CCc2ccccc2)CC1,0,0,?,15µM,0,12µM
CCc1ccc(NS(=O)(=O)c2ccc3[nH]cc(C(=O)NCCCOC(C)C)c(=O)c3c2)cc1,0,-,0,?,-,?
Cc1ccccc1C(=O)Nc1ccc2nc3n(c(=O)c2c1)CCCC3,0,-,0,0,?,0
COC(C/C=C/C(=O)[C@H](C)OCc1ccccc1)OC,0,-,?,5.2µM,0,7.3µM
COc1ccc(CNCCC(c2ccc(OC)cc2)c2ccccc2OC)cc1 (centres undefined),11µM,-,?,18µM,-83,6.5µM
O=C(N/C(=C/c1cccs1)C(=O)N1CCOCC1)c1cccs1,0,0,0,0,0,0
O=S(=O)(c1ccccc1)N1CCC2(CC1)CN(c1ccncc1)C2,-,-,-,?,-,9.2µM
COc1ccc2occ(C(=O)c3coc4ccc(O)c(CN(C)C)c34)c2c1,0,0,0,16.4µM,0,?
N#CCCN(C(=O)COC(=O)CCc1c[nH]c2ccccc12)c1ccccc1,0,-,0,0,0,0
COc1cc2c(cc1OC)C(COc1ccc3c(C)cc(=O)oc3c1)N(C(=O)c1ccc(C)cc1)CC2 (centres undefined),0,0,0,?,-,?
CCOc1cc(/C=N/Nc2nc(-c3cccs3)c(NC(C)=O)s2)ccc1O,0,-,0,0,-60,13µM
Cc1ccc(NC(=O)Cn2cc(C(=O)C3CCCCC3)c3ccccc32)cc1,0,0,-,?,-,?
CCN(CC)c1cccc(OC2=NS(=O)(=O)c3ccccc32)c1,0,0,0,8.2µM,0,16.4µM
CSC[C@@H]1NC(=S)N(c2ccc(C)cc2)C1=O,0,0,0,5.17µM,0,2.31µM
O=C(Cc1ccccc1)Nc1cccc(N2C(=O)C=CC2=O)c1,0,0,?,5.2µM,-67,4.6µM
COc1ccc(NC(=O)C(=O)NCC2(c3ccccc3)CCCC2)c(OC)c1,0,0,0,?,-,?
CC1Sc2ccc(S(=O)(=O)CCC(=O)N(C)Cc3ccco3)cc2NC1=O (centres undefined),0,0,0,?,0,?
SMILES,HepG2 viability,TDP1 inh,TGFb inhibitor,DT40 TDP1 CPT,IL1B secr inh,DT40 TDP1 no CPT
Cc1oc(-c2cccc(Cl)c2)nc1CN1CCC(C(=O)NCc2ccco2)CC1,0,0,0,0,0,?
COc1ccc(Cc2nc3ccccc3n2CC(=O)N/N=C/c2ccc(O)cc2)cc1OC,0,0,0,0,0,0
Cc1ccc(-c2cc(C(=O)Nc3ccccc3C(N)=O)c3ccccc3n2)o1,0,-,?,15µM,0,10µM
Cc1ccc(NC(=O)CCC(=O)N2CCN(S(=O)(=O)c3ccc(C)cc3)CC2)cc1,0,0,0,0,0,0
COc1ccc(S(=O)(=O)NCc2csc(C)n2)cc1OC,0,-,0,0,0,0
CCOc1ccccc1N(C)C(=O)CCS(=O)(=O)c1ccc2c(c1)NC(=O)C(C)S2 (centres undefined),0,0,0,?,0,21µM
COc1ncc2nc(-c3cccs3)c(=O)n(Cc3ccc(F)cc3)c2n1,-,-,-,0,-,0
COc1ccc(CNc2ncnc3ccc(-c4cccc(NS(C)(=O)=O)c4)cc23)c(OC)c1,-,-,-,18.4µM,-,14.6µM
CC(C)c1cnc2c(c1SCC(=O)NCc1ccccc1)c(=O)n(C)c(=O)n2C,0,0,0,?,-,?
Cc1ccc2oc(-c3cccc(NC(=O)c4cccc5c(Cl)cccc45)c3)nc2c1,0,0,0,0,-,0
O=C(Oc1ccccc1F)c1nc(SCc2ccc(F)cc2)ncc1Cl,0,0,0,0,-,0
Cc1ccc(NC2CCCCC2NS(=O)(=O)c2ccccc2)c(C)c1 (centres undefined),0,0,?,?,0,0
COc1ccc(-c2c(C)nc(N)nc2-c2ccc(OC)cc2O)cc1,0,-,0,0,0,0
CCOc1cc(NS(=O)(=O)c2ccc(Cl)cc2)c(OCC)cc1NC(=O)CC(C)C,0,0,?,22µM,0,18µM
COc1ccc(-c2cc(=O)n(-c3ccc([N+](=O)[O-])cc3)[nH]2)cc1,0,0,?,?,0,16µM
COCCCN1C(=O)c2[nH]nc(-c3cc(C)ccc3O)c2C1c1ccc(F)cc1 (centres undefined),0,0,0,?,-,?
Cc1ccc(-c2nn3c(C)nnc3c3ccccc23)cc1S(=O)(=O)NC(C)c1ccccc1 (centres undefined),0,0,?,?,0,18µM
CC1Cc2ccccc2N1C(=O)CSc1nnc(Cc2ccccc2)n1CCc1ccccc1 (centres undefined),0,0,?,?,0,23.1µM
Cc1c(C(=O)NC2CCN(Cc3ccccc3)C2)oc2ccc(Br)cc12 (centres undefined),0,0,?,?,?,?
Cc1cccn2c(=O)c(/C=C(\C#N)C(=O)NC3CCS(=O)(=O)C3)c(N3CC(C)OC(C)C3)nc12 (centres undefined),0,0,0,0,0,0
CCN(C(=O)COC(=O)c1ccc(OCc2c(C)noc2C)cc1)c1ccccc1,0,0,0,?,0,13µM
Cn1cnc2c(N/N=C/c3cccs3)ncnc21,0,0,0,?,-91,?
CCOC(=O)C(C)C1(O)c2ccccc2-c2ncccc21 (centres undefined),0,0,0,0,0,0
COc1ccc(N2CC(C(=O)OCC(=O)Nc3cccc(C)c3C)CC2=O)cc1 (centres undefined),0,-,?,0,0,0
